In the library only some 11% were active in any assay of this set; here they are far more common.
USP28 inh: blocks human USP28 ubiquitin-rhodamine cleavage; purified USP28, Ub-rhodamine cleavage fluorescence, 30 min; inhibition, % at 25 µM; actives 3% (n = 47,000); AID 1645857; Q96RU2
USP30 block: blocks human USP30 ubiquitin-rhodamine cleavage; purified USP30, Ub-rhodamine cleavage fluorescence; Q70CQ3; inhibition, % at 25 µM; actives 5.3% (n = 47,000)
USP17 inh: human USP17-like deubiquitinase inhibition; inhibition, % at 50 µM; actives 6.5% (n = 47,000); AID 1645855; purified USP17, Ub-rhodamine cleavage fluorescence, 3 h
Target sequence (A8MUK1 whole entry, looked up): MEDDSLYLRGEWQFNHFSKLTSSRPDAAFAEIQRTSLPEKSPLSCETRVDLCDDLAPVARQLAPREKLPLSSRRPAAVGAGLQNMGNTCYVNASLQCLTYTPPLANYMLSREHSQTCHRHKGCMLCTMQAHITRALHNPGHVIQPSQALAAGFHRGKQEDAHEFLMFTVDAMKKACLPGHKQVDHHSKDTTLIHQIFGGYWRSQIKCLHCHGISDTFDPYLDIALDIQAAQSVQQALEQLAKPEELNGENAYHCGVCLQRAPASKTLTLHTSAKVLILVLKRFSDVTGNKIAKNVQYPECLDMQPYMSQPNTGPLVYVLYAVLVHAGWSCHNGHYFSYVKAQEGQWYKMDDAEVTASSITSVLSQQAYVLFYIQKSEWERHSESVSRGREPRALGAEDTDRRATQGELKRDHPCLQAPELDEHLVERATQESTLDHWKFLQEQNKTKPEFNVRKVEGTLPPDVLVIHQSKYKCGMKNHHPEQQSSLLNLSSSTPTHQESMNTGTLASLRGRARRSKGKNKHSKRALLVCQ
* = called active by the depositor; i = inactive; · = no result given. Rule as the data show it: active = inhibition above about 30%; inactive = the rest.

SMILES | USP28 inh | USP30 block | USP17 inh
O=C1CSC(c2ccccc2)c2c(n(C3CCCC3)[nH]c2=O)N1 (centres undefined) | -10 | 5 | 4
Cc1ccc(CN2CC[C@@H]3CN(c4ncccn4)CCO[C@@H]3C2)o1 | 1 | 0 | -4
O=c1c2ccccc2nc(CSc2cccc(Cl)c2Cl)n1-c1ccccc1 | -4 | 12 | 6
COc1cc(O)c2c(=O)oc3cc(O)cc(C)c3c2c1 | 5 | -15 | 2
N#CC(=O)c1c[nH]c2ccccc12 | -12 | 0 | -34
CCOc1ccccc1C1SCC(=O)Nc2c1c(=O)[nH]n2C1CCCCCC1 (centres undefined) | 14 | 27 | 12
CC(C)c1cc2c(c(O)c1O)C1(C(=O)O)CCCC(C)(C)C1CC2 (centres undefined) | 53* | 81* | 88*
COc1ccc2c(c1O)-c1c(O)c(OC)cc3c1C(C2)N(C)CC3 (centres undefined) | -186 | i | -176
C=C1[C@@H](C)[C@H]2[C@H](Cc3ccccc3)NC(=O)C23[C@H](OC(C)=O)/C=C/[C@](C)(O)C[C@@H](C)C/C=C/[C@H]3[C@@H]1O (some centres undefined) | 4 | 12 | 1
O=C(Nc1cccnc1)c1cccn(Cc2cccc(Cl)c2)c1=O | 7 | 18 | 6
O=C1CSC(c2ccc(F)cc2)c2c(n(C3CCCCCC3)[nH]c2=O)N1 (centres undefined) | 11 | 30* | 17
CC(C)n1[nH]c(=O)c2c1NC(=O)CSC2c1ccc(OCc2ccccc2)cc1 (centres undefined) | 0 | 3 | 12
COc1c(Cl)ccc2c(=O)c3c(oc12)C1=C2[C@@H](OCO1)[C@@H](OC)c1cc4c(c(O)c1[C@@]2(O)[C@H]3O)C(=O)N(C)[C@H](OC)[C@@H]4O | 43* | 60* | 12
CCCC1Cc2cc3c(c(O)c2C(=O)O1)-c1c(c(OC)c2oc4c(O[C@H]5C[C@H](O)[C@H](O[C@H]6C[C@H](O)[C@H](O[C@H]7C[C@H](OC)[C@H](O)C(C)O7)C(C)O6)C(C)O5)ccc(O)c4c(=O)c2c1O)[C@H](O)[C@@H]3O (some centres undefined) | 1 | -60 | 37*
COc1ccc(C2SCC(=O)Nc3c2c(=O)[nH]n3C2CCCCC2)cc1 (centres undefined) | 4 | 11 | 68*
CCn1cc(C(=O)NCc2ccc(OC)cc2)c2cccnc21 | -3 | -6 | -12
Cc1ccc(C2SCC(=O)Nc3c2c(=O)[nH]n3C2CCOC(C)(C)C2)cc1 (centres undefined) | -6 | 0 | 3
COC(C)[C@](O)(C(=O)OCC1=CCN2CC[C@@H](O)[C@@H]12)C(C)C (some centres undefined) | 15 | 21 | 16
CC1(C)CC(n2[nH]c(=O)c3c2NC(=O)CSC3c2ccccc2)CCO1 (centres undefined) | 11 | 33* | 11
COc1c(Cl)ccc2c(=O)c3c(O)c4c5c(c3oc12)OCO[C@H]5[C@@H](OC)c1cc2c(c(O)c1-4)C(=O)N(C)[C@H](OC)[C@@H]2O | 49* | 64* | -12
O=C1CSC(c2ccc(Cl)cc2)c2c(n(C3CCCC3)[nH]c2=O)N1 (centres undefined) | -5 | 0 | 5
CCOC(=O)[C@]1(C#N)[C@@H]2C=CC(C(C)=O)=CN2[C@@H](C(N)=O)[C@@H]1c1ccc(F)cc1 | -250 | i | -172
COc1cc2c3c(c4cc(OC)c(OC)cc4c2cc1OC)CN1CCC[C@@H]1C3 | -15 | -84 | 14
CN1CCc2c(C#N)c(N3CCCCC3)n3cnnc3c2C1 | · | · | 4
CC(C)=CCc1cccc2[nH]c3c(c12)C[C@@H]1CC[C@@]2(O)[C@@]45O[C@@H]4[C@@H]4O[C@H](C=C(C)C)OC(C)(C)[C@H]4O[C@H]5CC[C@]2(C)[C@@]31C | -9 | -39 | 2
CC(C)c1cc2c(c(O)c1O)[C@@]1(C(=O)O)CCCC(C)(C)[C@@H]1CC2 | 39* | 57* | 79*
CO[C@H]1[C@@H](O)[C@H](C)O[C@H](O[C@H]2[C@H](Oc3cccc4c(O)c5c(=O)oc6ccc(C)c7c(=O)oc(c34)c5c67)O[C@H](C)[C@H](O)[C@@H]2O)[C@@H]1O | 65* | -6 | 78*
O=C(Cc1ncc(C(F)(F)F)cc1Cl)NCCN1CCN(C(=O)Cc2ncc(C(F)(F)F)cc2Cl)CC1 | 0 | -5 | 9
CCC(CC)n1[nH]c(=O)c2c1NC(=O)CSC2c1ccc2c(c1)OCO2 (centres undefined) | 28 | 16 | 65*
CO[C@H]1CC[C@H](O)c2c1oc1c3c4c(c(O)c1c2=O)-c1c(cc2cc(C)n(N)c(=O)c2c1O)C[C@@H]4OCO3 | 8 | -29 | 28
